PubChem BioAssay (Tox21)
Results filed as inconclusive are left out. The source made the active and inactive calls. Unless noted, the call rests on the fitted dose curve; in most records, active means well fitted curve in the direction sought with a large enough effect in the repeat runs; inconclusive means weak or mixed curves; inactive means no such curve, though single readings can be large; an effect the other way counts as inactive or inconclusive.

Experiments:
[1] = qHTS assay to identify small molecule agonists of the RXR signaling pathway - cell viability counter screen (AID 1159529); further: nearly all actives have a fitted effect of over 50% in size; further: potency means the concentration at half of the fitted maximal effect;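 on activity change, negative = cytotoxicity: HEK 293T cells carrying an RXR-alpha UAS beta-lactamase reporter; series mostly up to about 77 µM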
Outline: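 Counter screen: CellTiter-Glo luminescence. Cells: RXR-alpha-UAS-bla HEK 293T. Medium: 2% charcoal-stripped FBS. Treatment: 16 h, 37 C. Reagent incubation: 30 min, RT.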

[2] = qHTS assay to identify small molecule antagonists of the retinoid acid receptor (RAR) signaling pathway - cell viability counter screen (AID 1159551); further: nearly all actives have a fitted effect of over 35% in size
Outline: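 Viability of C3RL4 cells is quantified from ATP by luminescence after 6 h treatment at 37 C with compounds and 1 uM retinol.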

[3] = qHTS assay to identify small molecule antagonists of the retinoic acid receptor (RAR) signaling pathway (AID 1159552; further: nearly all actives have a fitted effect of over 50% in size; further: potency means the concentration at half of the fitted maximal effect)
Outline: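 Antagonism of retinol-induced RARE reporter activity was measured in C3RL4 cells. Exposure to compounds and 1 uM final retinol lasted 6 hr at 37 C, with luminescence as endpoint.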

[4] = qHTS assay to identify small molecule agonists of the retinoic acid receptor (RAR) signaling pathway (AID 1159553); further: potency means the concentration at half of the fitted maximal effect
Outline: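 Compounds dissolved in DMSO were pinned onto C3RL4 cells seeded the previous day, and plates were held 6 hr at 37 C. RARE-driven luciferase output was then read by luminescence.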

[5] = qHTS assay to identify small molecule antagonists of the estrogen related receptor (ERR) signaling pathway - cell viability counter screen (AID 1224818);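 further: series mostly up to about 46 µM; viability measured after 17.5 h of compound exposure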
Outline: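 Cytotoxicity check run alongside the ERR antagonist screen: cells exposed to test compounds 17.5 h at 37 C, viability taken as CellTiter-Fluor fluorescence intensity.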

[6] = qHTS assay to identify small molecule antagonists of the estrogen related receptor signaling pathway with the pleiotropic PPARgamma coactivator (PGC) cell viability counter screen (AID 1224822;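 further: series mostly up to about 46 µM; viability read after 17.5 h compound exposure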)
Outline: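 Viable cell signal (CellTiter-Fluor, 30 min, 37 C/5% CO2) was measured in PGC/ERR cells after a 17.5 h compound incubation.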

[7] = qHTS assay to identify small molecule antagonists of the estrogen related receptor (ERR) signaling pathway (AID 1224819;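 further: luminescence from an ERR-driven luciferase reporter measured with One-Glo reagent; series mostly up to about 46 µM; nearly all actives have a fitted effect of over 50% in size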)
Outline: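 ERR reporter cells were plated at 2,000 cells/well and left 6 h at 37 C/5% CO2 before pin-tool transfer of compounds in DMSO. After 18 h at 37 C, One-Glo was added and luminescence was read 30 min later at room temperature.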

[8] = qHTS assay to identify small molecule agonists of the estrogen related receptor (ERR) signaling pathway (AID 1224820)
Outline: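 Luminescence readout (One-Glo, 30 min RT) from NTP-supplied ERR cell line exposed to compounds for 18 h at 37 C. Cells seeded 2,000 per well and pre-incubated 6 h before pin-tool compound transfer.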

[9] = tested on: estrogen-related receptor alpha (ERRalpha) with PGC-1alpha coactivator, human; assay: qHTS assay to identify small molecule antagonists of the estrogen related receptor signaling pathway with the pleiotropic PPARgamma coactivator (PGC) (AID 1224821; calls by dose curve;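 further: series mostly up to about 46 µM; lower luminescence signal means antagonism of PGC/ERR signalling; nearly all actives have a fitted effect of over 50% in size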)
Outline: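 PGC/ERR reporter cells; 6 h pre-incubation 37 C/5% CO2; pin-tool compound in DMSO, 18 h 37 C; One-Glo added, 30 min RT; luminescence read. qHTS antagonist mode.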

[10] = qHTS assay to identify small molecule agonists of the estrogen related receptor signaling pathway with the pleiotropic PPARgamma coactivator (PGC) (AID 1224823)
Outline: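 Luminescence readout (One-Glo, 30 min RT) from PGC/ERR cell line treated 18 h at 37 C with pin-tool-delivered DMSO compound solutions; cells plated 6 h before dosing. Quantitative HTS format.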
On the % scale 0 is the no-effect control and ±100 the full control effect.

CCOC(=O)C(F)(F)F
inactive: Potency [1] | Potency [2] | Potency [3] | Potency [4]

C#CCN(C)CCCOc1ccc(Cl)cc1Cl
inactive: Potency [1] | Potency [2] | Potency [3] | outcome [5] | outcome [6]

O=C(OCCc1ccccc1)c1ccccc1
active: Potency [4] 0.386 µM
inactive: Potency [1] | Potency [2] | Potency [3]

CN1C[C@H]2c3ccccc3Oc3ccc(Cl)cc3[C@@H]2C1
inactive: Potency [1] | Potency [2] | Potency [3] | Potency [4]

COc1cc(C(=O)OCCCN2CCCN(CCCOC(=O)c3cc(OC)c(OC)c(OC)c3)CC2)cc(OC)c1OC
inactive: Potency [1] | Potency [2] | Potency [7] | outcome [8] | Potency [9] | outcome [10]
active: Potency [3] 13.3 µM

CC1CCC(=O)C1=O (stereo unspecified)
inactive: Potency [1] | Potency [2] | Potency [3] | Potency [4]

CCCCCCCCCCCc1ccccc1
inactive: Potency [1] | Potency [2] | Potency [3] | Potency [4]

Cc1ccc(C(C)OC(=O)C2(C)CCC(C(=O)O)C2(C)C)cc1 (stereo unspecified)
inactive: Potency [1] | Potency [2] | Potency [3] | Potency [4]

CCCCc1ncc(/C=C(\Cc2cccs2)C(=O)O)n1Cc1ccc(C(=O)O)cc1
inactive: Potency [1] | Potency [2] | Potency [3] | Potency [4] | outcome [5] | outcome [6]

C[C@@H](c1ncncc1F)C(O)(Cn1cncn1)c1ccc(F)cc1F (stereo partly specified)
inactive: Potency [1] | Potency [2] | Potency [3] | Potency [4]

C/C(=C(\CCOP(=O)(O)O)SC(=O)c1ccccc1)N(C=O)Cc1cnc(C)nc1N
inactive: activity change, negative = cytotoxicity [1] -1.63% [at 6.97 µM] | activity change, negative = cytotoxicity [2] 2.57% [at 8.39 µM] | activity, negative = inhibition [3] 10.1% [at 8.39 µM] | activation [4] 0.351% [at 8.36 µM]

O=CC1CC=CCC1 (stereo unspecified)
inactive: Potency [1] | Potency [2] | Potency [3] | Potency [4]

O=C(O)c1nc(Cl)c(Cl)c(Cl)c1Cl
inactive: Potency [1] | Potency [2] | Potency [3] | Potency [4]

C=C(C)C(=O)OCCOCC
inactive: Potency [1] | Potency [2] | Potency [3] | Potency [4]

Cc1cc(C(=O)O)ccc1[N+](=O)[O-]
inactive: Potency [1] | Potency [2] | Potency [3] | Potency [4]

C[C@@H]1C[C@H]2[C@@H]3CCC4=CC(=O)C=C[C@]4(C)[C@@]3(F)[C@@H](O)C[C@]2(C)[C@@]1(O)C(=O)COC(=O)c1ccncc1
inactive: Potency [1] | Potency [2] | Potency [3] | Potency [4]

O=P(O)(OCc1ccccc1)OCc1ccccc1
inactive: Potency [1] | Potency [2] | Potency [3] | Potency [4]

CCCCCCCCO[C@@H]1O[C@H](CO)[C@@H](O)[C@H](O)[C@H]1O
inactive: Potency [1] | Potency [2] | Potency [4]

CC(C)CC(=O)C1C(=O)c2ccccc2C1=O
inactive: Potency [1] | Potency [2] | Potency [4]

CC(=O)[O][Al][O]C(C)=O
inactive: Potency [1] | Potency [2] | Potency [4]

O=C(Nc1ccc(S(=O)(=O)N2CCOCC2)cc1)c1cc(Cl)ccc1NS(=O)(=O)c1ccc(Cl)s1
inactive: Potency [1] | Potency [2] | Potency [4]

COCC(C)OC(C)=O (stereo unspecified)
inactive: Potency [1] | Potency [2] | Potency [4]

Nc1c(CC(=O)O)cccc1C(=O)c1ccc(Br)cc1
inactive: Potency [1] | Potency [2] | Potency [4]

CCCCCCOC(=O)NC(=N)c1ccc(NCc2nc3cc(C(=O)N(CCC(=O)OCC)c4ccccn4)ccc3n2C)cc1
active: Potency [1] 10.7 µM
inactive: Potency [2] | Potency [4]

CN(C)c1ccc(CCO)cc1
inactive: Potency [1] | Potency [2] | Potency [4]

CCC(=O)O[C@]1(C(=O)CCl)[C@@H](C)C[C@H]2[C@@H]3CCC4=CC(=O)C=C[C@]4(C)[C@@]3(F)[C@@H](O)C[C@@]21C
inactive: Potency [1] | Potency [2] | Potency [4]

CNC(=O)CN(CCN(CCN(CC(=O)[O-])CC(=O)NC)CC(=O)[O-])CC(=O)[O-].O.[Gd+3]
inactive: Potency [1] | Potency [2] | Potency [4]

Nc1cccc([N+](=O)[O-])c1
inactive: Potency [1] | Potency [2] | Potency [4]

NC(=O)C(c1ccccc1)(c1ccccc1)[C@@H]1CCN(CCc2ccc3c(c2)CCO3)C1
inactive: Potency [1] | Potency [2] | Potency [4]

CCNc1cc(O)ccc1C
inactive: Potency [1] | Potency [2] | Potency [4]

CC(COCCO)OCCO (stereo unspecified)
inactive: Potency [1] | Potency [2] | Potency [4]

CCc1c(C(=O)NN2CCCCC2)nn(-c2ccc(Cl)cc2Cl)c1-c1ccc(Br)cc1
inactive: Potency [1] | Potency [2] | Potency [4]

NS(=O)(=O)c1ccc(N2CCCCS2(=O)=O)cc1
inactive: Potency [1] | Potency [2] | Potency [4]

Cc1nn(C)c(Oc2ccccc2)c1/C=N/OCc1ccc(C(=O)OC(C)(C)C)cc1
inactive: Potency [1] | Potency [2] | Potency [4]

CC(C)(C)OCC1CO1 (stereo unspecified)
inactive: Potency [1] | Potency [2] | Potency [4]

O=C(O)C1(C(=O)O)CCC1.[NH2-].[NH2-].[Pt+2]
inactive: Potency [1] | Potency [2] | Potency [4]
